Source: PubChem BioAssay AID488835 (Broad Institute, 2010)
Out of some 1,400 compounds screened, about 140 (10%) were called active.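 The calls were made as follows: active = Half-maximal inhibitory dose from the fit at or below ten times the top valid tested dose; inconclusive = Invalid fit, or flat curve showing 30 to 70% inhibition; inactive = the rest.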 These entries were drawn from the full list. Results with a measured potency or affinity are listed apart.

target: Lysine-specific demethylase 4C (Homo sapiens) (UniProt Q9H3R0); assay: inhibition of JMJD2C H3K9me3 demethylation – biochemical, DELFIA europium, cherry-picked samples, dose response (AID 488835); conditions: GST-JMJD2C(1-420); series mostly up to 6 µM;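 also: signal is the H3K9me2 demethylation product detected by a dimethyl-specific antibody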
Sequence (Q9H3R0 1-420 limits assumed): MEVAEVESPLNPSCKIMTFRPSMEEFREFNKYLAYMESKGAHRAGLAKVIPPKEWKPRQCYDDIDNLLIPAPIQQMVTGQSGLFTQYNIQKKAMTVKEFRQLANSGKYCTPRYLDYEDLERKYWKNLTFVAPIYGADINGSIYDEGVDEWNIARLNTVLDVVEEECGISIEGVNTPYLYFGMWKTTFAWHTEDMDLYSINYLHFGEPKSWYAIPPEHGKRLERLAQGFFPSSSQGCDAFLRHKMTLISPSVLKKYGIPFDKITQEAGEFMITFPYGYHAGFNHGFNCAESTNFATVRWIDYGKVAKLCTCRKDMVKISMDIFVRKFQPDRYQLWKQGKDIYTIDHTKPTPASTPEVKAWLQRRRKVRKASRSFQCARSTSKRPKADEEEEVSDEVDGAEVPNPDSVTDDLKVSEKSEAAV

outcome, inactive:
O=C(CC(=O)N/N=C/c1c(F)cccc1Cl)NCc1ccccc1
COc1ccc(NC(=O)N(C)C[C@@H]2Oc3c(NC(=O)Nc4c(C)noc4C)cccc3C(=O)N([C@@H](C)CO)C[C@@H]2C)cc1
Cc1ccc(S(=O)(=O)Nc2ccc3c(c2)C(=O)N([C@H](C)CO)C[C@H](C)[C@@H](CN(C)Cc2ccccc2)O3)cc1
COCCCNC(=O)c1ccc2c(c1)CCN2S(C)(=O)=O
Nc1c(C(=O)OCC2CCCO2)c2nc3ccccc3nc2n1C1CCCC1 (stereo not given)
Cn1c2ccccc2c2c(C(=O)N3CCN(c4ccccn4)CC3)cn(C3CCCC3)c(=O)c21
Cn1c(CNC(=O)c2ccccc2F)nnc1SCC(=O)Nc1nnc(C2CC2)s1
COC(=O)C1CN(S(=O)(=O)c2ccc(C)cc2)CCN1S(=O)(=O)c1ccc(C)cc1 (stereo not given)
CCOC(=O)c1ccc(N2C(=O)C(C)=C(C)C2=O)cc1
CCCCCC1CC(=O)N(Cc2ccccc2)C(=O)N1 (stereo not given)
CCN1c2ccccc2-c2nc3ccccc3n2C1c1ccccn1 (stereo not given)
Cn1c(=O)c2c(ncn2CCN(CCO)Cc2ccccc2)n(C)c1=O
CCN(C(=O)C(C)Sc1ccc(S(=O)(=O)N2CCOCC2)cn1)c1ccccc1 (stereo not given)
CCCCC1CCC(C(=O)N(CC(C)C)c2c(N)n(Cc3ccccc3)c(=O)[nH]c2=O)CC1 (stereo not given)
CCCCn1c(N)c(N(CC)C(=O)c2ccco2)c(=O)[nH]c1=O
CCCCN(C(=S)NC(=O)c1cc(OC)c(OC)c(OC)c1)c1c(N)n(Cc2ccccc2)c(=O)[nH]c1=O
Cc1cccc(NCc2ccc(O)c3ncccc23)c1
COCCn1nnnc1C(c1ccccc1)N1CCN(C(=O)c2ccco2)CC1 (stereo not given)
Cc1ccc([N+](=O)[O-])cc1N=C(c1cccc([N+](=O)[O-])c1)N1CCOCC1
COc1cccc(Oc2nccc(N(C)C)c2C#N)c1
CC(C)CCSc1cc(NCCO)c([N+](=O)[O-])c2nonc12
COc1cc2c(cc1CNC[C@H]1O[C@@H](n3cnc4c(N)ncnc43)[C@H](O)[C@@H]1O)OCO2
CC(OC(=O)c1cccnc1SCc1cc(=O)n2ccccc2n1)c1ccccn1 (stereo not given)
CN(C(=O)c1ccc(NC(=O)Cc2ccc(NC(=O)C3CCN(C(=O)C4CC4)CC3)cc2)cc1)C1CC1
O=C(Nc1c(F)cc(F)cc1Br)c1ccco1
CC(C)NC(=O)Nc1ccc2c(c1)C(=O)N([C@H](C)CO)C[C@H](C)[C@@H](CN(C)C(=O)Nc1ccccc1)O2
Nc1nc(C2CC(=O)OC23CCCCC3)cs1 (stereo not given)
CCOc1cc(/C=N/NC(=O)C(=O)N/N=C/c2ccc(O)c(OCC)c2)ccc1O
O=C(O)c1ccc2c(c1)nnn2C1CCCCC1
Cc1oc(C(C)(C)C)cc1C(=O)N1CCN(c2ncccc2C(F)(F)F)CC1
O=[N+]([O-])c1ccccc1S(=O)(=O)N1CCN(Cc2ccc3c(c2)OCO3)CC1
CC(=O)c1c(C(C)=O)c(C)n(-c2nc(-c3cccs3)c(C)s2)c1C
COc1cc(-c2nnco2)cc(OC)c1OC
Cc1c(NC(=O)C2Cc3ccccc3CN2C(=O)c2ccco2)c(=O)n(-c2ccccc2)n1C (stereo not given)
CCCCNC(=O)CC1N=C2c3ccccc3N=C(SCC(=O)Nc3cccc(C)c3)N2C1=O (stereo not given)
O=C(CNC(=O)c1ccc(S(=O)(=O)N2CCCC2)cc1)N/N=C/c1ccccc1
C[C@H](CO)N1C[C@H](C)[C@@H](CN(C)C(=O)Nc2ccc3c(c2)OCO3)Oc2c(NS(=O)(=O)c3ccc(F)cc3)cccc2C1=O
Cc1cc(C(=O)Nc2sc3c(c2C#N)CCC(C)C3)no1 (stereo not given)
COc1ccc(/C(C)=N/Nc2nccnc2Cl)cc1
CNC[C@@H]1Oc2ccc(NC(=O)Nc3cccc4ccccc34)cc2C(=O)N([C@@H](C)CO)C[C@@H]1C
COc1ccc(NC(=O)N(C)C[C@H]2Oc3c(NC(=O)C4CCCCC4)cccc3C(=O)N([C@H](C)CO)C[C@@H]2C)cc1
CC(=O)N/C(=C\c1ccccc1)C(=O)OCC(=O)NC1CCCC1
Cc1ccc(S(=O)(=O)N2[C@@H](c3ccc(Cl)c(Cl)c3)C(C(=O)O)=C[C@H]2C(C)(C)C)cc1
NC(=O)C1CCN(c2nc(-c3ccccc3Br)cs2)CC1
CC(NC(=O)CCC(=O)c1ccc(F)cc1)C1CC2CCC1C2 (stereo not given)
Cc1ccc(S(=O)(=O)N2CCOC2CNC(=O)C(=O)NCCc2ccc(S(N)(=O)=O)cc2)cc1 (stereo not given)
Cn1c(=O)[nH]c(=O)c2c1nc(N1CCc3ccccc3C1)n2CCSc1nc2ccccc2s1
CC[C@H]1CCCCc2ccccc2[C@@H](C(=O)C[C@@H](O)CC(C)=O)OC1=O
Cn1c(=O)c2c(nc(NC3CCCCC3)n2Cc2ccccc2)n(C)c1=O
CCOc1ccc2nc(NC(=O)CS(=O)(=O)c3ccc(C)cc3)sc2c1
CC[C@@H]1C=C(C(=O)O)[C@H](c2ccc(C)cc2)N1S(=O)(=O)c1ccc(C)cc1
CCc1ccc([C@@H]2CC=C(C(=O)O)[C@H](c3ccc(Br)cc3)N2S(=O)(=O)c2ccc(C)cc2)cc1
O=C(CSc1ncccn1)NCc1ccc(F)cc1
C[C@H](CO)N1C[C@H](C)[C@H](CN(C)Cc2ccc(Oc3ccccc3)cc2)Oc2ccc(NC(=O)Nc3cccc4ccccc34)cc2CC1=O
COc1ccc(N2CCN(C(=O)Cn3nnc(-c4ccc(N(C)C)cc4)n3)CC2)cc1
Cc1nn(Cc2ccc([N+](=O)[O-])cc2)c(=O)n1-c1cccc(Cl)c1
O=C(c1oc(=O)c2ccccc2c1-c1ccccc1)N1CCOCC1
O=C(CSc1ncccn1)Nc1ccc(S(=O)(=O)N2CCCCC2)cc1
O=C(Nc1ccccc1)Nc1ccc(S(=O)(=O)N2CCCCC2)cc1
Cc1noc(C)c1NC(=O)Nc1cccc2c1O[C@H](CN(C)S(=O)(=O)c1cccs1)[C@@H](C)CN([C@H](C)CO)C2=O
